Among the data in PubChem BioAssay AID2417 (National Center for Advancing Translational Sciences (NCATS), 2010) are activity change (PNC), negative = inhibition values, retold here.

Molecules are shown by their SMILES. The campaign covered roughly 140,000 compounds. About 4,300 (3.1%) were called active. Inconclusive results (about 21%) are left out. For the sample, actives were picked, then their nearest neighbours and some compounds at random. A number with no mark means an inactive call.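 Rule for the calls: active = readout at or below -70, meaning at least 70% loss of cells showing the perinucleolar compartment, a nuclear body marking cancer cells; inconclusive = readout between -30 and a set limit; inactive = the rest.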

The nature of the test: High Content Assay for Compounds that inhibit the Assembly of the Perinucleolar Compartment.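 Note: plate controls were DMSO wells for no effect and camptothecin positive control wells for full effect.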 To be noted: PC3M PTB-GFP, PNC prevalence imaging, 16 h; at 10 µM; hits give low values. The essentials:
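PC3M cells stably expressing PTB-GFP, 750–1000 cells/well, treated 16 h at 37 °C with compound (23 nl of library stock), in duplicate. After paraformaldehyde fixation and Hoechst stain, imaged at 20x; PNC prevalence scored by image analysis.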
On to `CC1CCCN(S(=O)(=O)c2ccc(N(C(=O)c3cnccn3)C(C(=O)NC3CCCCC3)c3cccs3)cc2)C1` (stereo not drawn), for which the activity change (PNC), negative = inhibition was 13.4%.

With `CCOCc1nnc(NC(=O)CSc2ccc(C)cc2)s1`, the activity change (PNC), negative = inhibition is -89.8% (active).

Consider `Cc1noc(C)c1C(=O)N1CCOCC1`, for which the activity change (PNC), negative = inhibition is 0.83%.

Regarding `Cn1nnnc1SCC(=O)Nc1ccccc1C(=O)NC1CC1`, the activity change (PNC), negative = inhibition was -17.1%.

Consider `Cc1cc(C)cc(NC(=O)N2CCC(NC(=O)c3ccc(F)cc3)CC2)c1`, for which the activity change (PNC), negative = inhibition is -20.1%.

As to `Cc1ccc(SC(=O)COc2ccc(C)c(C)c2)cc1`, the activity change (PNC), negative = inhibition is -106% (active).

On to `COc1ccc(NC(=S)NC2CCS(=O)(=O)C2)cc1` (stereo not drawn), for which the activity change (PNC), negative = inhibition is 36.6%.

Consider `Cc1ccc(OCCOCCOc2ccc(Br)cc2/C=N\NC(=O)c2ccncc2)cc1`, for which the activity change (PNC), negative = inhibition was -9.62%.

Regarding `CC(Sc1nc(-c2ccccc2)cc(C(F)(F)F)n1)C(=O)Nc1ccc2c(c1)OCO2` (stereo not drawn), the activity change (PNC), negative = inhibition is -18%.

As to `COc1cc2c(cc1NC(=O)CN1CCN(S(=O)(=O)c3ccc(F)cc3)CC1)oc1ccccc12`, the activity change (PNC), negative = inhibition was -22.6%.

`O=C1/C(=C\c2ccccc2Cl)SC(=S)N1CCC(=O)N1CCCc2ccccc21`: the activity change (PNC), negative = inhibition is 47.3%.

On to `CC(=O)Nc1cccc(/C(C)=N/NC(=O)c2c(-c3ccccc3Cl)noc2C)c1`, for which the activity change (PNC), negative = inhibition was -109% (active).

On to `COc1ccccc1N1CCN(C(=O)c2ccc(S(=O)(=O)N3CCCCC3)cc2)CC1`, for which the activity change (PNC), negative = inhibition is 48.1%.

In the case of `CC(C)CNC(=O)COC(=O)/C=C/c1ccco1`, the activity change (PNC), negative = inhibition is 0.199%.

Consider `O=C(CN1CCN(C2CCCCC2)CC1)Nc1ccccc1N1CCCCC1`, for which the activity change (PNC), negative = inhibition was -8.13%.

For `O=C(CC1NCCNC1=O)Nc1cc(Cl)cc(Cl)c1` (stereo not drawn), the activity change (PNC), negative = inhibition was 29.9%.

On to `NC1=NC(=O)C(Cc2cccc(Cl)c2)S1` (stereo not drawn), for which the activity change (PNC), negative = inhibition is 22.5%.

Turning to `O=C(CN1CCN(C(=O)c2cccc(F)c2)CC1)Nc1ccccc1F`, the activity change (PNC), negative = inhibition is 6.16%.

As for `CCOC(=O)NN1C(=O)c2ccccc2NC1c1cccc(O)c1` (stereo not drawn), the activity change (PNC), negative = inhibition is -6.12%.

Turning to `COc1ccc(C(CC(=O)c2ccccc2)S(=O)(=O)c2ccccc2)cc1` (stereo not drawn), the activity change (PNC), negative = inhibition was 10.3%.

With `Nc1cccc(CCc2nc3ccccc3[nH]2)c1`, the activity change (PNC), negative = inhibition is -19.2%.

`COc1ccc(CCNC(=O)c2ccco2)cc1`: the activity change (PNC), negative = inhibition is 24.7%.

As to `COc1cc(C2C(N3C(=O)c4ccccc4C3=O)C(=O)N2c2ccc(C)c(C)c2)cc(OC)c1OC` (stereo not drawn), the activity change (PNC), negative = inhibition is 31.7%.

Regarding `Cc1nnnn1/C(=C\c1ccccc1)C(=O)OCC(=O)N1CC2(C)CC1CC(C)(C)C2` (stereo not drawn), the activity change (PNC), negative = inhibition is 23.1%.

Turning to `COc1ccc(C(=O)O/N=C(\N)Cc2ccc(Cl)cc2Cl)cc1OC`, the activity change (PNC), negative = inhibition was -26.7%.

As for `Cc1occc1C(=O)NNC(=S)NCC(C)C`, the activity change (PNC), negative = inhibition was -25.7%.

On to `Cc1cc(C)c(C#N)c(SCC(=O)NN2CC(=O)N(c3ccccc3F)CC2=O)n1`, for which the activity change (PNC), negative = inhibition was 43.3%.

As for `COc1ccc(C(=O)Nc2ccc3c(c2)OCO3)cc1OC`, the activity change (PNC), negative = inhibition was 5.14%.

As for `COc1ccc2c(c1)C(SCC(=O)NCc1ccccc1)CC(C)(C)O2` (stereo not drawn), the activity change (PNC), negative = inhibition was 27.2%.

`COc1cc(C(=O)Nc2oc(-c3ccccc3)c(-c3ccccc3)c2C#N)cc(OC)c1OC`: the activity change (PNC), negative = inhibition is -87.4% (active).

On to `Cc1cccc(C(=O)NC(=S)N2CCN(c3ccc([N+](=O)[O-])cc3)CC2)c1`, for which the activity change (PNC), negative = inhibition was 8.71%.

Take `Cc1nc(CNS(=O)(=O)c2ccc(Oc3ccccc3)cc2)cs1`: the activity change (PNC), negative = inhibition was -83.2% (active).

With `O=C1OC(c2ccc(Cl)cc2)=N/C1=C\c1cccnc1`, the activity change (PNC), negative = inhibition is 41.2%.

With `CCOc1ccc(S(=O)(=O)N(CC(=O)NCC(F)(F)F)Cc2ccco2)cc1`, the activity change (PNC), negative = inhibition is 52.1%.

Consider `COc1ccc(C/C(C)=N/NC(=O)c2cc(C)oc2C)cc1`, for which the activity change (PNC), negative = inhibition is 15.4%.

With `c1ccc2cc3c(NCCN4CCOCC4)ccnc3cc2c1`, the activity change (PNC), negative = inhibition was -103% (active).

As to `COc1ccc(NC(=O)CN(Cc2ccccc2)S(C)(=O)=O)cc1OC`, the activity change (PNC), negative = inhibition is -0.222%.

As for `Cc1cccc(C)c1NC(=O)C(c1ccccc1)N1CC(=O)Nc2ccccc21` (stereo not drawn), the activity change (PNC), negative = inhibition was 43.2%.

With `COCCCNC(=S)NC(=O)c1ccccc1`, the activity change (PNC), negative = inhibition was -29.6%.

Take `O=C(O)c1ccc(NC(=O)c2cccs2)cc1`: the activity change (PNC), negative = inhibition is -100% (active).

For `COc1ccc(/C=C/C(=O)OCC(=O)NCc2cccs2)cc1OC`, the activity change (PNC), negative = inhibition was -1.51%.

In the case of `O=C(CSc1ccccn1)Nc1nc2c(ccc3ccccc32)s1`, the activity change (PNC), negative = inhibition was 41.9%.

With `COCCCN(C(=O)Cn1ncc2c(=O)oc3ccc(C)cc3c21)C(C)c1ccncc1` (stereo not drawn), the activity change (PNC), negative = inhibition was 3.72%.

Take `Cc1ccc(C(=O)OCC(=O)NCc2ccc3c(c2)OCO3)s1`: the activity change (PNC), negative = inhibition is -9.27%.

In the case of `C/C(CC(=O)Nc1ccc(Cl)cc1)=N\NC(=O)C(=O)NCCO`, the activity change (PNC), negative = inhibition was -81.9% (active).

Take `Cc1cc(C)cc(NC(=S)NCc2ccc(F)cc2)c1`: the activity change (PNC), negative = inhibition is 35.9%.

In the case of `CC(Sc1cccc[n+]1[O-])C(=O)Nc1cccc(S(=O)(=O)N2CCOCC2)c1` (stereo not drawn), the activity change (PNC), negative = inhibition is -7.27%.

In the case of `CN1CCCC(OC(=O)COc2ccc(Br)cc2)C1` (stereo not drawn), the activity change (PNC), negative = inhibition is -86.4% (active).
